The text below walks through data of PubChem BioAssay AID1851 (National Center for Advancing Translational Sciences (NCATS), 2009).

Hit rate of the full screen: of about 16,000 compounds, about 5,700 (36%) were called active. Roughly 24% stayed inconclusive and do not appear here. Calls follow the shape of the dose curve; as a rule, active = well fitted curve in the direction sought with a large enough effect; inconclusive = small, poorly fitted or top-dose-only effect, or effect the other way; inactive = no such curve, though single readings can be large or run the other way. The list shows a part of the results.
% is scaled to controls: 0 for no effect and ±100 for the full control effect.

Chain of Cytochrome P450 1A2 (Homo sapiens) (P05177 whole entry, looked up): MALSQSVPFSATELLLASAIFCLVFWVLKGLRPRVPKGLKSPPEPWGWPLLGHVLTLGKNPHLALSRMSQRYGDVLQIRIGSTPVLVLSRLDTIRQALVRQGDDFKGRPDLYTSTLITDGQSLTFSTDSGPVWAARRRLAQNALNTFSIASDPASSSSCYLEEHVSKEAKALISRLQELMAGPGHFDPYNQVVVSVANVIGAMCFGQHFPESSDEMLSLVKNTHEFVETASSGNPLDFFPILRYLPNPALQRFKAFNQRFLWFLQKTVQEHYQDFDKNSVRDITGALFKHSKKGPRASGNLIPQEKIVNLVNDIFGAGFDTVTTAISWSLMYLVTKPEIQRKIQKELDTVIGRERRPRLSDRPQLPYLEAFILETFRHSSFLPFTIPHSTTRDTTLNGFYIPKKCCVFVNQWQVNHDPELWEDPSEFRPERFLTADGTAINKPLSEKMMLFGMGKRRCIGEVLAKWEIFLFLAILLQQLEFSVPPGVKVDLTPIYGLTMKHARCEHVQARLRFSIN

The experiment concerns the target Cytochrome P450 1A2 (Homo sapiens) (UniProt P05177). As to the kind of experiment: Cytochrome panel assay with activity outcomes. Conditions: recombinant CYP, pro-luciferin dealkylation, luminescence, p450-cyp1a2; series mostly up to 57.1 µM; activity, negative = inhibition: at the top concentration.
Take `NCCCP(=O)(O)O`: the “activity, negative = inhibition” value was 3.53% (inactive).
As to `O=P(Nc1c(Cl)cccc1Cl)(c1ccccc1)c1nc2c(s1)CCCC2` (stereo not given), the “activity, negative = inhibition” value is -1.03% (inactive).
For `CC[C@H]1CN2CCc3cc(OC)c(OC)cc3[C@H]2C[C@@H]1C[C@H]1NCCc2c1[nH]c1ccc(O)cc21`, the activity, negative = inhibition is -7.35% [at 11.4 µM] (inactive).
As to `C[C@H](CC(C#N)(c1ccccc1)c1ccccc1)N1CCCCC1`, the “activity, negative = inhibition” value was 7.09% [at 2.29 µM] (inactive).
Consider `O=c1c(O)c(-c2cc(O)c(O)c(O)c2)oc2cc(O)cc(O)c12`, for which the AC50 is 2 µM (active).
Turning to `CN1[C@@H]2CCC[C@H]1CC(=O)C2`, the “activity, negative = inhibition” value was -13.3% [at 25.6 µM] (inactive).
Same read-out and setting: then `C=C1C(O)(c2ccccc2)C2CC[N+]1(C)CC2` (stereo not given), with 8.66% (inactive).
Take `Nc1ccc(CCN2CCN(c3cccc(C(F)(F)F)c3)CC2)cc1`: the concentration at half-maximal activity (AC50) was 10 µM (active).
Regarding `CCN(CC)C1=NC(=[N+](CC)CC)c2ccccc21`, the concentration at half-maximal activity (AC50) was 15.8 µM (active).
Regarding `NC[C@H](O)c1cc(O)c(O)cc1F`, the AC50 entry is “inactive”.
On to `C1CCc2nnnn2CC1`, for which the “activity, negative = inhibition” value was 2.25% (inactive).
With `COc1ccc2[nH]c(C(=O)c3ccccc3)cc2c1`, the AC50 was 0.1 µM (active).
As to `C/C(O)=C(/C#N)C(=O)Nc1cc(Br)ccc1Br`, the AC50 is 2.51 µM (active).
On to `CC1=C(O)C(=O)[C@H]2O[C@@H]2C1=O`, for which the “activity, negative = inhibition” value is -9.2% (inactive).
Take `Cc1ccc(N2C(=O)/C(=C/c3ccc(CN(CCC#N)S(C)(=O)=O)o3)C(=O)NC2=S)cc1C`: the “activity, negative = inhibition” value is -25.3% (inactive).
As to `CNC[C@H](O)c1ccc(O)c(OC)c1`, the “activity, negative = inhibition” value was -0.882% [at 25.6 µM] (inactive).
Regarding `COc1ccc(-n2nc(C(F)(F)F)cc2-c2ccc(Cl)cc2)cc1`, the AC50 is 0.501 µM (active).
In the case of `CC(C)[C@@]1(NC(=O)[C@@H]2C[C@H]3c4cccc5[nH]cc(c45)C[C@@H]3N(C)C2)O[C@]2(O)[C@H]3CCCN3C(=O)[C@H](Cc3ccccc3)N2C1=O`, the activity, negative = inhibition is -7.15% [at 25.6 µM] (inactive).
Turning to `C=C1[C@@H]2CC[C@H]3[C@@]4(C)C[C@@H](O[C@@H]5O[C@H](CO)[C@H](OS(=O)(=O)O)[C@@H](OS(=O)(=O)O)[C@@H]5OC(=O)CC(C)C)C[C@@H](C(=O)O)[C@H]4CC[C@@]3(C2)[C@H]1O`, the activity, negative = inhibition was -10.2% [at 25.6 µM] (inactive).
For the compound `COC(=O)NC/C=C\c1nc(CC/C=C\C(=O)O[C@H]2C[C@H]3CC(=O)O[C@@H](/C=C\CC(C)C)C[C@@H]4CC[C@H](C)[C@H](C[C@@H](OC)C[C@H](C2)O3)O4)co1`, the activity, negative = inhibition was 3.2% [at 11.4 µM] (inactive).
Regarding `Cc1ccc(N(C)C(=O)Oc2cccc3ccc(C)nc23)cc1`, the AC50 (in general, the concentration at which the activity in the assay is half-maximal) is 12.6 µM (active).
As to `NC[C@@H](Cc1ccccc1)P(=O)(O)O`, the activity, negative = inhibition is -9.3% [at 11.4 µM] (inactive).
`NCCc1ccc(S(=O)(=O)O)cc1[N+](=O)[O-]`: the “activity, negative = inhibition” value is -6.66% [at 11.4 µM] (inactive).
`CNCCc1c[nH]c2ccc(O)cc12`: the “activity, negative = inhibition” value was -22.8% (inactive).
As for `NC(N)=Nc1ccc2[nH]c3c(c2c1)C[C@]1(O)[C@@H]2Cc4ccc(O)c5c4[C@]1(CCN2CC1CC1)[C@H]3O5`, the “activity, negative = inhibition” value is 9.9% (inactive).
